Where “and” joins values, the source holds several entries; their conditions need not be identical. Equal entries are not always repeated. The whole screen tested about 340,000 compounds, of which about 6,200 (1.8%) were called active. About 10% were inconclusive and are not listed. Only a selection was taken, and actives are over-represented in it overall. A number with no mark means an inactive call. Calls come from the whole dose curve; as a rule, active = well fitted activation curve with a large enough effect; inconclusive = small, poorly fitted or top-dose-only effect; inactive = no such curve, though single readings can be large or run the other way.
assay: A quantitative high throughput screen for small molecules that induce DNA re-replication in SW480 colon adenocarcinoma cells.; note: nearly all actives have a fitted effect of over 55% in size; for re-replication activation: % of control where 0% means no effect; conditions: Hoechst DNA content imaging, 48 h; series mostly up to 46.1 µM; re-replication activation: at the top concentration
Summary of the method: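 250 cells/well; 23 nL cpd via pin tool; 48 hr, 37 C, 5% CO2; Hoechst 40 min; imager read of total nuclear intensity, ex 405/em 500-530 nm.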
Potency is the fitted concentration of half-maximal effect.

Row | SMILES | re-replication activation | Potency
1 | CCCCN(Cc1ccccc1)C(=O)C1CCN(Cc2sccc2C)CC1 | – | 14.6 µM (active)
2 | CCn1c(=S)[nH]c2cc(S(=O)(=O)N3CCOCC3)ccc21 | -6.64% | –
3 | COc1ccc2c(c1)c(=Cc1ccc(N(C)C)cc1)c1cc(-c3ccccc3)[n+](C)n12 | -3.87% | –
4 | COc1cc2c(cc1CNC[C@H]1O[C@@H](n3cnc(C(N)=O)n3)[C@H](O)[C@@H]1O)OCO2 | 9.12% | –
5 | CCOC(=O)c1c(C)[nH]c2c1-c1ccccc1C(=O)C2=O | – | 5.17 µM (active)
6 | CCCCNS(=O)(=O)CCNCc1ccccc1OC | -1.68% | –
7 | Cc1cccc(NC(=O)c2ccc(S(=O)(=O)N(C)c3ccccc3)cc2)n1 | 2.72% | –
8 | COc1ccc(S(=O)(=O)N2CCC(C(=O)NCc3ccco3)CC2)cc1C | 7.9% | –
9 | Cc1cc(NC(=O)CSCC(=O)NC(C)c2ccccc2)no1 (centres undefined) | -14.6% | –
10 | CN(CCc1ccccc1)C(=O)c1cccc(NC(=O)Cc2cccc(NC(=O)C3CCCN(C(=O)C4CCC4)C3)c2)c1 (centres undefined) | -30.2% | –
11 | CCO[C@@H]1OC(C(N)=O)=C[C@H](c2ccc(Br)cc2)[C@H]1CCCO | 1.27% | –
12 | O=C(NOCc1ccccc1)c1cccc([N+](=O)[O-])c1 | -38.1% | –
13 | C=CCC[C@H](Cc1ccc(F)cc1)C(=O)OC[C@H](C)NC(=O)[C@H](CC=C)CC(=O)N(CCO)Cc1ccccc1 | 11.5% | –
14 | COc1ccc(CCNC(=O)COC(=O)c2ncc(Cl)c(Cl)c2Cl)cc1OC | 5.84% | –
15 | CCc1ccc(OCC(=O)NCC(c2ccc(Cl)cc2)N2CCCCC2)cc1 (centres undefined) | – | 9.2 µM (active)
16 | COc1ccc(C2/C(=C(/O)c3ccc4c(c3)CC(C)O4)C(=O)C(=O)N2Cc2ccncc2)cc1 (centres undefined) | -1.61% | –
17 | O=C(C(=O)N1CCc2ccccc2C1)c1c[nH]c2ccccc12 | – | 4.11 µM (active)
18 | O=C(Cc1ccc(Cl)cc1)NC(=S)Nc1ccccc1O | 2.2% | –
19 | CN(C)c1nc(Nc2ccc(Cl)c(Cl)c2)nc(N(C)C)n1 | – | 23.1 µM (active)
20 | CN(C(=O)c1cccc(NC(=O)Cc2ccc(NC(=O)C3CCCN(C(=O)C4CC4)C3)cc2)c1)C1CC1 (centres undefined) | -35.3% | –
21 | COc1ccc(CCNC(=O)COC(=O)c2cc(=O)c3ccccc3o2)cc1 | -28.9% | –
22 | COc1ccccc1NS(=O)(=O)c1ccc(C)c(C(=O)NNC(=O)c2csc(N3CCOCC3)n2)c1 | 2.11% | –
23 | FC(F)(F)c1cnc(Oc2ccccc2-c2nnc(-c3ccc(Cl)cc3)o2)c(Cl)c1 | -3.88% | –
24 | COc1ccc(Cn2c(=S)[nH]c3cc(C(=O)NCCCN4CCOCC4)ccc3c2=O)cc1 | -8.9% | –
25 | O=C(CCNC(=O)c1ccccc1)Nc1nc2ccccc2s1 | 4.07% | –

Row | SMILES | re-replication activation | Potency
26 | COC(=O)COc1cccc2c(=O)n(CC(=O)NCc3ccccc3)ccc12 | – | 2.59 µM (active)
27 | COc1ccc2sc(-c3ccc(S(C)(=O)=O)cc3)c(-c3ccc(C(N)=O)cc3)c2c1 | 15.8% | –
28 | O=C(c1ccc(Cl)c(S(=O)(=O)N2CCCCCC2)c1)N1CCN(c2ccc(O)cc2)CC1 | -4.95% | –
29 | O=C(NC1CCCC1)C(=O)c1c[nH]c2ccccc12 | -12.4% | –
30 | Cc1cccc(C(=O)N[C@H](C(=O)NCc2cccs2)C(C)C)c1 | -0.917% | –
31 | C=CC(=O)Nc1ccc(Nc2ccnc(Nc3ccc(N4CCN(C)CC4)cc3)n2)cc1 | 5.86% | –
32 | Cn1ccc(NC(=O)Nc2ccc(Cl)cc2)n1 | 9.96% | –
33 | CCOc1cccc(/C=N/N2C(=O)CSC2=S)c1O | -0.569% | –
34 | O=c1[nH]c2c(c(=O)n1-c1ccccc1)CCO2 | -5.03% | –
35 | CCN(c1ccccc1)S(=O)(=O)c1ccc(C(=O)Nc2ccccc2OC)cc1 | 9.42% | –
36 | Cc1cc(C)nc(N/N=C/c2c(CO)cnc(C)c2O)n1 | – | 11.6 µM (active)
37 | O=S(=O)(O)c1cc2onnc2c2ccccc12 | -4.34% | –
38 | CNC[C@@H]1Oc2c(NS(C)(=O)=O)cccc2C(=O)N([C@@H](C)CO)C[C@H]1C | -6.99% | –
39 | O=C(Cc1ccc(NC(=O)C2CCCN(C(=O)CCc3ccccc3)C2)cc1)Nc1ccc(C(=O)N2CCOCC2)cc1 (centres undefined) | -31.4% [at 9.22 µM] | –
40 | O=C(/C=C/c1cccc(C(F)(F)F)c1)N1CCN(c2ccccn2)CC1 | – | 4.61 µM (active)
41 | NS(=O)(=O)c1ccc(NC(=O)COC(=O)c2c3c(nc4ccccc24)/C(=C\c2ccc4c(c2)OCO4)CCC3)cc1 | – | 7.31 µM (active) and 11.6 µM (active)
42 | CCCOc1ccc(C(=O)C(CCC(CNCC)C(=O)c2ccc(OCCC)cc2)CNCC)cc1 (centres undefined) | – | 9.2 µM (active)
43 | CCCC1=Nc2cc(C(=O)NCc3ccco3)ccc2Sc2ccccc21 | – | 5.17 µM (active)
44 | CC1CN(Cc2ccco2)C(=S)N(c2ccccc2)C1=O (centres undefined) | -2.33% | –
45 | CN(CC(=O)O)C(=O)c1ccccc1 | -2.02% | –
46 | O=C(Nc1ccc2nc3n(c(=O)c2c1)CCCC3)c1ccc(Cl)nc1 | 3.67% | –
47 | CCCCCCCCNS(=O)(=O)CCNC1CCCCC1 | -37.2% | –
48 | CC(NC(=O)c1ccccc1)C(=O)Nc1ccccc1 (centres undefined) | -2.85% | –
49 | CCOc1ccc(NC(=O)CN(C)C(=O)c2cccc(S(=O)(=O)N3CCCC3)c2)cc1OCC | – | 6.51 µM (active)
50 | C/C(=N\Nc1cccc(C(=O)O)c1)c1ccc2c(c1)Nc1ccccc1S2 | – | 8.2 µM (active)

Row | SMILES | re-replication activation | Potency
51 | Cc1ccc(S(=O)(=O)N2CCOCC2)cc1NC(=O)COC(=O)c1cnccn1 | 1.9% | –
52 | O=[N+]([O-])c1cc(Br)c(O)c(/C=N/Nc2nc3ccccc3s2)c1 | – | 3.26 µM (active)
53 | Cc1ccc(COc2ccc(/C=N/NC(=O)CN3CCCCC3)cc2)cc1 | 0.267% | –
54 | Cn1nnnc1SCC(=O)Nc1cccc(S(=O)(=O)N2CCCCC2)c1 | -3.5% | –
55 | Cc1cc(C)c(C=NNc2nc3c([nH]2)c(=O)n(C)c(=O)n3C)c(C)c1 | 19.5% | –
56 | OCC(O)C1OCOC(C(O)CO)C1O (centres undefined) | 0.851% | –
57 | O=C(CN1C(=O)NC(Cc2c[nH]c3ccccc23)C1=O)Nc1ccccc1C(F)(F)F (centres undefined) | -21.5% | –
58 | CCOC(=O)c1cccc(NS(=O)(=O)c2c(C(=O)N3CCCCCC3)c(C)n(C)c2C)c1 | -4.56% | –
59 | COc1ccc(OC)c2c(N)c(C#N)c(C(F)(F)C(F)(F)F)nc12 | -1.2% | –
60 | O=C(CC1SCCNC1=O)Nc1ccc(Cl)c(Cl)c1 (centres undefined) | -3.76% | –
61 | CCOC(=O)C1=C(CN2CCc3ccccc32)NC(=O)NC1c1ccc(Cl)cc1 (centres undefined) | – | 7.31 µM (active)
62 | CCN(CC)C(=O)[C@H]1CC(CC(=O)NCc2ccco2)C(=O)N2CCc3c([nH]c4ccccc34)[C@]12C (some centres undefined) | 0.301% | –
63 | CC[C@]1(C(=O)OC)[C@H]2C(=O)N(Cc3ccccc3)C(=O)[C@H]2[C@H]2CN=C(SCc3ccccc3)N21 | -6.22% | –
64 | O=C(COc1ccccc1F)Nc1nc(-c2ccccn2)cs1 | 1.18% | –
65 | O=[N+]([O-])c1ccc(N2CCOCC2)cc1 | -3.05% | –
66 | O=C(NCC1(N2CCCCC2)CCCCC1)c1cccc(S(=O)(=O)Nc2ccccc2Cl)c1 | 6.46% | –
67 | O=C(N/N=C/c1cccc(O)c1)c1cc2c(ccc3ccccc32)o1 | 7.96% | –
68 | C[C@@H]1CN([C@@H](C)CO)C(=O)c2cccc(NS(=O)(=O)c3ccc(F)cc3)c2O[C@H]1CN(C)C(=O)NC1CCCCC1 | 6.72% | –
69 | CC[C@]12c3[nH]c4cc(CCC(=O)N(C)C)ccc4c3CCN1C(=O)[C@@H](CC(=O)NCc1ccco1)C[C@@H]2C(=O)N1CCN(C(=O)c2ccco2)CC1 | -12.6% | –
70 | CC(C)c1nccn1S(=O)(=O)c1cc([N+](=O)[O-])ccc1Cl | -7.61% | –
71 | COc1cc(NC(=O)COC(=O)c2ccc([N+](=O)[O-])s2)cc(OC)c1OC | -3.57% | –
72 | COc1cccc(/C=N/Nc2ccc(S(=O)(=O)Nc3ccccc3C(=O)O)cc2[N+](=O)[O-])c1O | -6.27% | –
73 | CN(CCc1ccccc1)C(=O)c1cccc(NC(=O)Cc2ccc([N+](=O)[O-])cc2)c1 | -7.8% | –
74 | CCCOc1ccc(Cn2ccnc2)cc1[N+](=O)[O-] | -3.74% | –
75 | Cc1c(CN2CCC(CO)(CCOc3ccccc3)CC2)[nH]c2ccc(Cl)cc12 | – | 14.6 µM (active)

Row | SMILES | re-replication activation | Potency
76 | CCC(=O)Nc1ccc(C(=O)N2CCN(C(=O)c3ccco3)CC2)cc1 | -18.2% | –
77 | O=C(NNC(=O)c1ccc(Cl)nc1)c1ccc(Br)cc1 | -27.2% | –
78 | Cc1cc(C)n(-c2ccc(C(=O)O)cc2[N+](=O)[O-])n1 | -17% | –
79 | Cc1nnc(N/N=C/c2ccccn2)[nH]c1=O | – | 1.3 µM (active)
80 | O=C(COC(=O)c1c2c(nc3ccccc13)/C(=C\c1cccs1)CCC2)Nc1ccccc1Cl | – | 14.6 µM (active) and 13 µM (active)
81 | O=C(NNC(=O)c1ccccc1O)c1ccccc1O | – | 1.64 µM (active)
82 | Cc1cc(C(=O)N/N=C/c2ccccn2)c2ccccc2n1 | -16.3% | –
83 | CCCCCCc1ccc(O)cc1O | 0.114% | –
84 | N#CC1(Nc2ccc(-c3ccc(Cl)cc3)cc2)CCCC1 | 1.38% | –
85 | COc1ccc(C(=O)c2c3ccc([N+](=O)[O-])cc3[n+]([O-])n2CCCN)cc1 | – | 18.4 µM (active)
86 | O=C(C(=O)N1CCc2ccccc2C1)N1CCc2ccccc2C1 | -3.4% | –
87 | COc1ccc(/C=C2\CCc3ccccc3C2=O)c(OC)c1OC | 3.39% | –
88 | O=C(NCC1CCCCC1)NCC1CCCCC1 | 5.1% | –
89 | Cc1ccc(-c2cc(=O)c3ccc(F)cc3[nH]2)cc1 | 11.6% | –
90 | Cc1ccccc1C1CC(c2cccs2)=NN1S(C)(=O)=O (centres undefined) | -1.96% | –
91 | CC(=NNC(=O)c1ccncc1)c1ccc(Cl)c(Cl)c1 | 23.1% | –
92 | COCC(=O)N=Nc1c(O)[nH]c2ccccc12 | -7.74% | –
93 | CC(C)[C@@H](C(=O)OCC(=O)c1ccc2c(c1)NC(=O)CO2)N1C(=O)c2ccccc2C1=O | -4.45% | –
94 | C[C@]12CCC(=O)C=C1C=CC1C2CC[C@@]2(C)C1CC[C@@]21CCC(=O)O1 (some centres undefined) | 1.11% | –
95 | COCCCN1C(=O)C(=O)/C(=C(/O)c2ccc3c(c2)CC(C)O3)C1c1cccnc1 (centres undefined) | 10.1% | –
96 | COc1ccc(Cn2cc(CN3CCS(=O)(=O)N(Cc4ccc(-c5cccc(Cl)c5)cc4)C(C)C3=O)nn2)cc1 (centres undefined) | 4.08% | –
97 | C=CCn1c(C)cc(C2=NNC(=NCC)SC2)c1C | 1.88% | –
98 | CC1C(=O)N(Cc2ccccc2)c2ccccc2N1C(=O)c1ccccc1 (centres undefined) | 14.5% | –
99 | CC(=O)Nc1ccc(S(=O)(=O)Nc2ccc(N3CCCCC3)cc2)cc1 | 4.81% | –
